# According to PubChem BioAssay (NCI):
# Where “and” joins values, the source holds several entries; their conditions need not be identical. Identical values can stand only once. About 83,000 compounds went through this panel and 20% of them were active in at least one assay; those are over-represented in the sample as a whole.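 Cells were grown in 96-well plates and exposed to the test compound at a single concentration for 48 hours; results are reported as percent growth, with values below 10 considered active.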 Calls of active or inactive are those of the source.
# Tests used:
# Assay in all cases: NCI-60 one-dose screen, 48 h (100 = growth as untreated, 0 = no growth, -100 = all killed)
# [1] = system: T-47D breast
# [2] = system: BT-549 breast
# [3] = system: MDA-MB-435 melanoma
# [4] = system: SW-620 colon
# [5] = system: MCF7 breast
# [6] = system: HCT-116 colon
# [7] = system: HCC-2998 colon
# [8] = system: KM12 colon
smiles,measurement,setting,value
COc1cc2c(c(OC)c1OC)-c1ccc(OC)c(=O)cc1[C@@H](NC(C)=O)CC2,growth,[1]; 10 µM unless noted,69.8% (inactive) and 49.2% (inactive) and 70.5% (inactive)
same,growth,[2]; 10 µM unless noted,4.27% (active) and -10% (active) and -7.06% (active)
same,growth,[3]; 10 µM unless noted,-49.9% (active) and -0.781% (active) and -50.8% (active)
same,growth,[4]; 10 µM unless noted,23.7% (inactive) and 18.3% (inactive) and 26.4% (inactive)
same,growth,[5]; 10 µM unless noted,15.1% (inactive) and 15.6% (inactive) and 11.7% (inactive)
same,growth,[6]; 10 µM unless noted,1.53% (active) and 0.462% (active) and 0.179% (active)
same,growth,[7]; 10 µM unless noted,3.25% (active) and 13.4% (inactive) and -59% (active)
same,growth,[8]; 10 µM unless noted,-6.61% (active) and 2.96% (active) and -29.9% (active)
Cn1c(=O)n(-c2ccc(C(C)(C)C#N)cc2)c2c3cc(-c4cnc5ccccc5c4)ccc3ncc21,growth,[1]; 10 µM unless noted,-12.2% (active) and -4.13% (active)
same,growth,[2]; 10 µM unless noted,-8.12% (active) and -14.5% (active)
same,growth,[3]; 10 µM unless noted,2.94% (active) and 5.92% (active)
same,growth,[4]; 10 µM unless noted,8% (active) and 3.15% (active)
same,growth,[5]; 10 µM unless noted,4.64% (active) and -3.88% (active)
same,growth,[6]; 10 µM unless noted,16.8% (inactive) and 13% (inactive)
same,growth,[7]; 10 µM unless noted,1.76% (active) and 7.09% (active)
same,growth,[8]; 10 µM unless noted,3.33% (active) and -9.75% (active)
CCN(CC)CCNc1cc(-c2cccc(OC(F)(F)F)c2)nc2ccc(N3CCCC3)cc12,growth,[1]; 10 µM unless noted,64.4% (inactive) and -11.2% (active) and 20.9% (inactive)
same,growth,[2]; 10 µM unless noted,-70.7% (active) and 34.3% (inactive) and 62.7% (inactive)
same,growth,[3]; 10 µM unless noted,-4.48% (active) and -55% (active) and -33.6% (active)
same,growth,[4]; 10 µM unless noted,31% (inactive) and 0.803% (active) and 8.35% (active)
same,growth,[5]; 10 µM unless noted,6.94% (active) and -27.3% (active) and -21.5% (active)
same,growth,[6]; 10 µM unless noted,-88% (active) and -45.7% (active) and 4.4% (active)
same,growth,[7]; 10 µM unless noted,23.8% (inactive) and -45.2% (active) and -4.48% (active)
same,growth,[8]; 10 µM unless noted,32.3% (inactive) and -1.83% (active) and 9.39% (active)
CCCCCCCCCCCCCCCc1ccc(Cl)c(O)c1Cl (tested in a mixture with another compound),growth,[1]; 0.25 µM,35.5% (inactive)
same,growth,[1]; 10 µM,85.4% (inactive)
same,growth,[2]; 0.25 µM,66.2% (inactive)
same,growth,[2]; 10 µM,103% (inactive)
same,growth,[3]; 0.25 µM,56% (inactive)
same,growth,[3]; 10 µM,103% (inactive)
same,growth,[4]; 0.25 µM,24.4% (inactive)
same,growth,[4]; 10 µM,101% (inactive)
same,growth,[5]; 0.25 µM,16.4% (inactive)
same,growth,[5]; 10 µM,112% (inactive)
same,growth,[6]; 0.25 µM,21.4% (inactive)
same,growth,[6]; 10 µM,75.7% (inactive)
same,growth,[8]; 0.25 µM,46% (inactive)
same,growth,[8]; 10 µM,96.7% (inactive)
CCc1ccccc1-n1c(N)c(C#N)c(-c2ccc(OC)c(OC)c2)c(C#N)c1=O,growth,[1]; 10 µM,102% (inactive)
same,growth,[1]; 100 µM,3.67% (active)
same,growth,[2]; 10 µM,109% (inactive)
same,growth,[2]; 100 µM,-17.8% (active)
same,growth,[3]; 10 µM,113% (inactive)
same,growth,[3]; 100 µM,82.5% (inactive)
same,growth,[4]; 10 µM,116% (inactive)
same,growth,[4]; 100 µM,86.4% (inactive)
same,growth,[5]; 10 µM,115% (inactive)
same,growth,[5]; 100 µM,10.4% (inactive)
same,growth,[6]; 10 µM,110% (inactive)
same,growth,[6]; 100 µM,27.8% (inactive)
same,growth,[7]; 10 µM,122% (inactive)
same,growth,[7]; 100 µM,79.6% (inactive)
same,growth,[8]; 10 µM,99.3% (inactive)
same,growth,[8]; 100 µM,45.6% (inactive)
CCN(CC)C(=O)c1cccnc1,growth,[1]; 10 µM unless noted,114% (inactive)
same,growth,[2]; 10 µM unless noted,98.5% (inactive)
same,growth,[3]; 10 µM unless noted,97.9% (inactive)
same,growth,[4]; 10 µM unless noted,106% (inactive)
same,growth,[5]; 10 µM unless noted,108% (inactive)
same,growth,[6]; 10 µM unless noted,105% (inactive)
same,growth,[7]; 10 µM unless noted,109% (inactive)
same,growth,[8]; 10 µM unless noted,104% (inactive)
CN1CCN(Cc2occc(=O)c2O)CCN(C)CCN(Cc2occc(=O)c2O)CC1,growth,[1]; 10 µM unless noted,93.8% (inactive) and 77.4% (inactive)
same,growth,[2]; 10 µM unless noted,97.1% (inactive) and 84% (inactive)
same,growth,[3]; 10 µM unless noted,108% (inactive) and 47.3% (inactive)
same,growth,[4]; 10 µM unless noted,113% (inactive) and 15.6% (inactive)
same,growth,[5]; 10 µM unless noted,91.6% (inactive) and 24.9% (inactive)
same,growth,[6]; 10 µM unless noted,100% (inactive) and 10.6% (inactive)
same,growth,[7]; 10 µM unless noted,112% (inactive) and 47.5% (inactive)
same,growth,[8]; 10 µM unless noted,109% (inactive) and 28.9% (inactive)
Clc1ccc(SSc2ccc(Cl)cc2)cc1,growth,[1]; 10 µM unless noted,96.2% (inactive) and 103% (inactive)
same,growth,[2]; 10 µM unless noted,89% (inactive) and 9.06% (active)
same,growth,[3]; 10 µM unless noted,94% (inactive) and 100% (inactive)
same,growth,[4]; 10 µM unless noted,97.3% (inactive) and 88.8% (inactive)
same,growth,[5]; 10 µM unless noted,102% (inactive) and 75.1% (inactive)
same,growth,[6]; 10 µM unless noted,95.9% (inactive) and 71% (inactive)
same,growth,[7]; 10 µM unless noted,96.8% (inactive) and 98% (inactive)
same,growth,[8]; 10 µM unless noted,107% (inactive)
CN(C)c1ccc(/C=C(\C#N)c2ccccc2)cc1,growth,[1]; 10 µM unless noted,39.5% (inactive) and 36.1% (inactive) and 29.8% (inactive)
same,growth,[2]; 10 µM unless noted,51.3% (inactive) and 52.8% (inactive) and 49.5% (inactive)
same,growth,[3]; 10 µM unless noted,-44.1% (active) and -7.42% (active) and -26.3% (active)
same,growth,[4]; 10 µM unless noted,18.1% (inactive) and 33.3% (inactive) and 21.8% (inactive)
same,growth,[5]; 10 µM unless noted,23.6% (inactive) and 24.5% (inactive) and 33% (inactive)
same,growth,[6]; 10 µM unless noted,17.4% (inactive) and 27.1% (inactive) and 19.8% (inactive)
same,growth,[7]; 10 µM unless noted,-28.9% (active) and 68.2% (inactive) and 47.7% (inactive)
same,growth,[8]; 10 µM unless noted,13% (inactive) and 38.8% (inactive) and 28.7% (inactive)
